± gives the standard deviation.
Tests used:
[1] = tested on: MILI (PIWIL2) piRISC loaded with L1MC piRNA (26 nt); assay: pre-steady-state target cleavage rate (min^-1); guide: L1MC piRNA 5'p-UAACUAAAUACUAUGCAAGCUGUAGG; higher = faster piRNA-guided slicing of the target
How it was run: (§1)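 Cleave-'n-Seq: a transcribed, DNA-blocked target RNA library (0.1 nM) was mixed with 1 nM active affinity-purified piRISC carrying one synthetic guide, with or without 500 nM GTSF1 partner protein, in HEPES–potassium acetate buffer at 33 °C for 0–8 or 0–960 min. Uncleaved targets were sequenced and normalised to depth and to weakly complementary targets. Three trials were pooled, and k3 was capped at 0.0001 min^-1. The pre-steady-state cleavage rate came from a burst-and-steady-state fit.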

[2] = tested on: EfPiwi piRISC loaded with L1MC piRNA (26 nt); assay: pre-steady-state target cleavage rate (min^-1); auxiliary factor: 500 nM Ephydatia muelleri Gtsf1; guide: L1MC piRNA 5'p-UAACUAAAUACUAUGCAAGCUGUAGG; MIWI and MILI are mouse PIWI proteins and EfPiwi is from a freshwater sponge; tags in brackets are library labels; higher = faster piRNA-guided slicing of the target
How it was run: as §1

[3] = auxiliary factor: 500 nM mouse GTSF1
[4] = auxiliary factor: none (no GTSF1)

Sequence: UCCUGGAACAGCUUGCAUAGUAAUUAGUUA
- pre-steady-state target cleavage rate [1, 3]: 0.268 ± 0.022
- pre-steady-state target cleavage rate [1, 4]: 0.00705 ± 0.0022
- pre-steady-state target cleavage rate [2]: 0.00814 ± 0.0027

Sequence: UCCUGCUUACAGCUUGCAUAGUAUUUAGUUA
- pre-steady-state target cleavage rate [1, 3]: 0.451 ± 0.043
- pre-steady-state target cleavage rate [1, 4]: 0.0088 ± 0.0032
- pre-steady-state target cleavage rate [2]: 0.0638 ± 0.015

Sequence: UCCUCCUGCAGCUUGCAUAGUAUUUAGUUA
- pre-steady-state target cleavage rate [1, 3]: 0.301 ± 0.018
- pre-steady-state target cleavage rate [1, 4]: 0.0088 ± 0.0027
- pre-steady-state target cleavage rate [2]: 0.103 ± 0.024

Sequence: UCCUGGAUCAGGUUGCUUAGUAUUUAGUUA
- pre-steady-state target cleavage rate [1, 3]: 0.189 ± 0.011
- pre-steady-state target cleavage rate [1, 4]: 0.00878 ± 0.0023
- pre-steady-state target cleavage rate [2]: 0.00555 ± 0.0024

Sequence: UCCUGGAACAGCGUUGCAUAGUAUUUAGUUA
- pre-steady-state target cleavage rate [1, 3]: 0.203 ± 0.017
- pre-steady-state target cleavage rate [1, 4]: 0.0103 ± 0.0025
- pre-steady-state target cleavage rate [2]: 0.0162 ± 0.0046

Sequence: UCCUCCUACAGCUUGCAUAGUAUUUAUUUA
- pre-steady-state target cleavage rate [1, 3]: 0.142 ± 0.019
- pre-steady-state target cleavage rate [1, 4]: 0.00314 ± 0.0027
- pre-steady-state target cleavage rate [2]: 0.143 ± 0.053

Sequence: UCCUCCUACAGCUAGCAUACUAUUUAGUUA
- pre-steady-state target cleavage rate [1, 3]: 0.0706 ± 0.011
- pre-steady-state target cleavage rate [1, 4]: 0.0031 ± 0.0022
- pre-steady-state target cleavage rate [2]: 0.00634 ± 0.002

Sequence: UCCUGCUACAGCUUGCAUAGUAUUUAUUUA
- pre-steady-state target cleavage rate [1, 3]: 0.148 ± 0.03
- pre-steady-state target cleavage rate [1, 4]: 0.00466 ± 0.0021
- pre-steady-state target cleavage rate [2]: 0.0055 ± 0.0037

Sequence: UCCUGGAUCAGCAUGCAUAGUUUUUAGUUA
- pre-steady-state target cleavage rate [1, 3]: 0.0257 ± 0.0092
- pre-steady-state target cleavage rate [1, 4]: 0.00668 ± 0.0023
- pre-steady-state target cleavage rate [2]: 0.00291 ± 0.0027

Sequence: UCCUCCUAGAGCUUGCAUAGUAAUUAGUUA
- pre-steady-state target cleavage rate [1, 3]: 0.264 ± 0.029
- pre-steady-state target cleavage rate [1, 4]: 0.00317 ± 0.0031
- pre-steady-state target cleavage rate [2]: 0.011 ± 0.0039

Sequence: UCCUGCUACAGCUUGCAUAGUAGUUAGUUA
- pre-steady-state target cleavage rate [1, 3]: 0.127 ± 0.03
- pre-steady-state target cleavage rate [1, 4]: 0.00253 ± 0.0025
- pre-steady-state target cleavage rate [2]: 0.00461 ± 0.0015

Sequence: UCCUGGUUCAGCUUGCAUUGUAUUUAGUUA
- pre-steady-state target cleavage rate [1, 3]: 0.191 ± 0.023
- pre-steady-state target cleavage rate [1, 4]: 0.0105 ± 0.0029
- pre-steady-state target cleavage rate [2]: 0.0223 ± 0.007

Sequence: UCCUCCUACAUGCUUGCAUAGUAUUUAGUUA
- pre-steady-state target cleavage rate [1, 3]: 0.149 ± 0.018
- pre-steady-state target cleavage rate [1, 4]: 0.0058 ± 0.002
- pre-steady-state target cleavage rate [2]: 0.00449 ± 0.0018

Sequence: UCCUGGAUCAUCUUGCAUAGUAUUUAGUUA
- pre-steady-state target cleavage rate [1, 3]: 0.241 ± 0.014
- pre-steady-state target cleavage rate [1, 4]: 0.00614 ± 0.002
- pre-steady-state target cleavage rate [2]: 0.101 ± 0.023

Sequence: UCCUGGAACAGUUUGCAUAGUAUUUAGUUA
- pre-steady-state target cleavage rate [1, 3]: 0.285 ± 0.014
- pre-steady-state target cleavage rate [1, 4]: 0.00997 ± 0.0019
- pre-steady-state target cleavage rate [2]: 0.0565 ± 0.013

Sequence: UCCUGGAUCAGCAUGCAUAGUAUAUAGUUA
- pre-steady-state target cleavage rate [1, 3]: 0.297 ± 0.018
- pre-steady-state target cleavage rate [1, 4]: 0.00579 ± 0.0027
- pre-steady-state target cleavage rate [2]: 0.00329 ± 0.0028

Sequence: UCCUGGAACAGCUAGCAAAGUAUUUAGUUA
- pre-steady-state target cleavage rate [1, 3]: 0.11 ± 0.013
- pre-steady-state target cleavage rate [1, 4]: 0.00729 ± 0.002
- pre-steady-state target cleavage rate [2]: 0.00366 ± 0.0025

Sequence: UCCUGGAACAGCUUGCAUAGUAUUUAGUUG [g2:g23:cont:t1G]
- pre-steady-state target cleavage rate [1, 3]: 0.252 ± 0.024
- pre-steady-state target cleavage rate [1, 4]: 0.00663 ± 0.0021
- pre-steady-state target cleavage rate [2]: 0.0115 ± 0.0034

Sequence: UCCUGGAUCAGCUUGCAUAGUAGUUAGUUA
- pre-steady-state target cleavage rate [1, 3]: 0.201 ± 0.016
- pre-steady-state target cleavage rate [1, 4]: 0.00826 ± 0.0022
- pre-steady-state target cleavage rate [2]: 0.0207 ± 0.0049

Reference: the supplement of paper PMC10338343
